Sampled rows, rich in hits. Any-hit rate of the full collection: about 21%.
MRP-1 activ: H69AR viability gain despite doxorubicin, primary screen, MRP-1 activator project, H69AR cells, CellTiter-Glo | viability rescue | viability increase, % at 10 µM | actives 0.61% (n = 140,000) | AID 799, 2007;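 active means viability gain under doxorubicin at or above a set limit, the compound median plus 3 SD, cut at about 4.7% in these data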;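 further: MRP-1 overexpressing cells given doxorubicin 25 µM after compound pretreatment; 18-22 h compound pretreatment then 72 h with doxorubicin before readout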
CYP2C9 inhib: blockers of cytochrome P450 2C9 activity – biochemical, luminescence, ADME assay, primary screen; actives 20% (n = 96,000); inhibition, % at 5 µM; CYP2C9 Supersomes, luciferin-H conversion; P11712;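 active means blocking of liver enzyme CYP2C9 beyond about 50% at 5 µM, limit read from the data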
CYP2C9 act: human CYP2C9 activators, primary screen, biochemical, luminescence; recombinant CYP2C9, luciferin-H conversion; stronger effect = higher value; factor 1 = untreated enzyme, 0 = blocked; activation factor at 5 µM; AID 1024, 2008; actives 1.4% (n = 96,000);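 active means activation factor of 2 or more for CYP2C9 at a 5 µM dose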
CYP2C19 act: human CYP2C19 activators, primary screen, biochemical, luminescence | AID 1025, 2008 | Cytochrome P450 2C19 (Homo sapiens), P33261 | activation factor at 5 µM | 96,000 tested, under 10 active | recombinant CYP2C19, luciferin-H EGE luminescence; stronger effect = higher value; 0 = fully inhibited enzyme, 1 = untreated enzyme;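 active means activation factor of at least 2 at 5 µM in the primary screen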
Target sequence (P33261 whole entry, looked up): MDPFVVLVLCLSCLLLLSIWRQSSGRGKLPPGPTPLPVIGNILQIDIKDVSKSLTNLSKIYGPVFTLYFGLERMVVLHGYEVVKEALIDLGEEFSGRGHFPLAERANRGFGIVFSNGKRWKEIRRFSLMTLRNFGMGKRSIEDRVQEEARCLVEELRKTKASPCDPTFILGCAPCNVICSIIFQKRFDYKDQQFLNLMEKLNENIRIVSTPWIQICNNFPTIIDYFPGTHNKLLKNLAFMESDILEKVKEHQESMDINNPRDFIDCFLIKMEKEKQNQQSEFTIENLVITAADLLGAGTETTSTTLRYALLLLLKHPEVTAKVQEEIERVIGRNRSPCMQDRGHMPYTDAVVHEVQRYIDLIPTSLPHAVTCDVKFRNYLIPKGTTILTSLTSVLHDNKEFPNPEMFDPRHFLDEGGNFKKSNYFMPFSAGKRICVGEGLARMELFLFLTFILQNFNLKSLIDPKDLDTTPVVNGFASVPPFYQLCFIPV
CYP2C19 inh: blockers of cytochrome P450 2C19 activity – biochemical, luminescence, ADME assay, primary screen; CYP2C19 Supersomes, luciferin-H EGE luminescence, 30 min; AID 778, 2007; actives 21% (n = 96,000); inhibition, % at 5 µM;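 active means CYP2C19 inhibition above a set limit at 5 µM in the primary screen, cut at about 50% in these data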
MRP reversal: reversal of MRP1-mediated doxorubicin resistance, primary screen, H69AR cells, doxorubicin co-treatment; H69AR cells + 2 uM doxorubicin, CellTiter-Glo, 72 h; differential viability (reversal), % at 10 µM; actives 0.04% (n = 85,000); AID 602, 2007;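 active means viability drop by adding the cancer drug above about 55%, with treated viability meeting a 40% cutoff, limit read from the data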;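 further: larger differential means the compound sensitizes cells more to doxorubicin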
Hits are given with their value.

How did c1ccc(CN2CCN(C3=Nc4cccc5cccc3c45)CC2)cc1 do in these assays?
MRP-1 activ: inactive; CYP2C9 inhib: inactive; CYP2C9 act: inactive; CYP2C19 act: inactive; CYP2C19 inh: 56.7; MRP reversal: inactive

Results for O=C(COc1ccccc1)N1CCN(C(=O)c2cccs2)CC1 ?
MRP-1 activ: inactive; CYP2C9 inhib: inactive; CYP2C9 act: inactive; CYP2C19 act: inactive; CYP2C19 inh: inactive; MRP reversal: inactive

How did COc1ccc2[nH]c(=O)c(CN(Cc3cccs3)Cc3nnnn3Cc3ccccc3)cc2c1 do in these assays?
MRP-1 activ: inactive; CYP2C9 inhib: inactive; CYP2C9 act: inactive; CYP2C19 act: inactive; CYP2C19 inh: inactive; MRP reversal: inactive

Results for Cc1cc(C)n2nc(C(=O)Nc3nnc(C4CC4)s3)nc2n1 ?
MRP-1 activ: 5.2; CYP2C9 inhib: inactive; CYP2C9 act: inactive; CYP2C19 act: inactive; CYP2C19 inh: inactive; MRP reversal: inactive

What do the screens show for `CCOC(=O)n1c(=O)n(Cc2ccccc2)c2ccccc21`?
MRP-1 activ: inactive; CYP2C9 inhib: inactive; CYP2C9 act: inactive; CYP2C19 act: inactive; CYP2C19 inh: 70.3

Results for CN1CC(c2ccc(Cl)c(Cl)c2)[C@@]2(COc3ccccc3C2=O)[C@@]12C(=O)Nc1ccccc12 (some centres not stated) ?
MRP-1 activ: inactive; CYP2C9 inhib: 77; CYP2C9 act: inactive; CYP2C19 act: inactive; CYP2C19 inh: inactive

Results for CCOC(=O)CSc1nnc(C)n1N ?
MRP-1 activ: inactive; CYP2C9 inhib: inactive; CYP2C9 act: inactive; CYP2C19 act: inactive; CYP2C19 inh: inactive; MRP reversal: inactive

How did CC(C(=O)Nc1cccc([N+](=O)[O-])c1)n1nnc2ccccc21 (configuration not stated) do in these assays?
MRP-1 activ: inactive; CYP2C9 inhib: 79; CYP2C9 act: inactive; CYP2C19 act: inactive; CYP2C19 inh: 53

Results for Cc1ccc(S(=O)(=O)NC(CCc2ccccc2)CC(=O)C(C)(C)C)cc1 (configuration not stated) ?
MRP-1 activ: inactive

Results for C=CCNc1nc(N2CCCCC2)c(C#N)c2c1CN(Cc1ccccc1)CC2 ?
MRP-1 activ: inactive; CYP2C9 inhib: 90; CYP2C9 act: inactive; CYP2C19 act: inactive; CYP2C19 inh: 62; MRP reversal: inactive

How did O=C(OCc1c(Cl)cccc1Cl)c1ccncc1 do in these assays?
MRP-1 activ: inactive

How did Cc1ccc(C(O)(C(=O)NNS(=O)(=O)c2ccc(C)cc2)c2ccc(C)cc2)cc1 do in these assays?
MRP-1 activ: inactive

Results for Cc1cc(NC(=O)CSc2ccccc2)no1 ?
MRP-1 activ: inactive; CYP2C9 inhib: inactive; CYP2C9 act: inactive; CYP2C19 act: inactive; CYP2C19 inh: 51; MRP reversal: inactive

How did CCC1(C)NC(=O)N(CC(=O)N2N=C(c3ccccc3)CC2c2ccc(OC)cc2)C1=O (configuration not stated) do in these assays?
MRP-1 activ: inactive

Results for Cc1ccc(-n2c(CNc3ccc(F)cc3)nnc2SCC(N)=O)cc1 ?
MRP-1 activ: inactive; CYP2C9 inhib: inactive; CYP2C9 act: inactive; CYP2C19 act: inactive; CYP2C19 inh: inactive; MRP reversal: inactive

Results for CCNc1nc(NCC)n2c(SCc3ccc(F)cc3)nnc2n1 ?
MRP-1 activ: inactive; CYP2C9 inhib: inactive; CYP2C9 act: inactive; CYP2C19 act: inactive; CYP2C19 inh: 96; MRP reversal: inactive

How did O=C(NCCCN1CCCC1=O)c1cccc(N2CCCC2=O)c1 do in these assays?
MRP-1 activ: inactive; CYP2C9 inhib: inactive; CYP2C9 act: inactive; CYP2C19 act: inactive; CYP2C19 inh: inactive; MRP reversal: inactive

How did COc1ccc(C(=O)NCc2cccnc2)cc1 do in these assays?
MRP-1 activ: inactive; MRP reversal: inactive

Results for COC(=O)c1ccc(COc2ncnc3c(Cl)cc(Cl)cc23)o1 ?
MRP-1 activ: inactive; CYP2C9 inhib: 62; CYP2C9 act: inactive; CYP2C19 act: inactive; CYP2C19 inh: inactive; MRP reversal: inactive

Results for Fc1ccc(N2CCN(Cc3nnc(-c4ccccc4)o3)CC2)cc1 ?
MRP-1 activ: inactive
